Screening data as filed in PubChem BioAssay.
Most compounds without a hit are left out; they make up all but 2.6% or so of the library.
Myeloid diff 2: compounds promoting myeloid differentiation | ER-HoxA9 myeloid progenitors, lysozyme-GFP differentiation, flow cytometry | calls only at 10 µM | 360,000 tested, 1% active;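 active = normalized GFP-positive differentiation at or above the plate's own cutoff, the solvent-only control mean plus 3 SD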;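 also: cells exposed to compound for four days before flow analysis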
IDE act: IDE (human) activation, cell-based | P14735 | HEK cells, FAbeta-B cleavage, fluorescence polarization; 0% vehicle, 100% cell-free pure enzyme wells | activation, % at 5.96 µM | 340,000 tested, 0.073% active | AID 493087;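 active = activation above the mean of all tested compounds plus 3 SD, set per screening campaign, cut at about 17% in these data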
CRFBP-R2 agonist: agonists of human CRF-binding protein/CRF-R2 receptor complex; HEK293 CRF-R2/CRF-BP, calcium dye fluorescence (FLIPR); percent of saturating CRF peptide response; 350,000 tested, 0.46% active; AID 588473; activation, % at 13.2 µM;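 active = activation of at least 50%, plus an integration ratio under a set limit after plate pattern correction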;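 also: plate controls were neutral control wells without compound for no effect and CRF at EC100 for full effect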
CRFR2-BP antag: blocks CRF-induced signaling of the CRF-BP/CRF-R2 complex. HEK293 CRF-R2/CRF-BP, CRF-induced calcium fluorescence. inhibition, % at 11.8 µM. 350,000 tested, 0.59% active;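 active = inhibition of the ligand-induced calcium signal above about 50% at the single tested concentration, limit read from the data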
TPT1 inhibitor: inhibitors of Candida albicans tRNA 2'-phosphotransferase TPT1 | recombinant caTPT1, FP RNA substrate dephosphorylation | inhibition, % at 5 µM | 300,000 tested, 0.81% active;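 active = inhibition above the mean of all tested compounds plus 3 SD, set per screening campaign, cut at about 24% in these data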;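 also: plate controls were DMSO alone for no effect and ferristatin control at 100 nM for full effect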
IDE cell inh: cellular human IDE inhibition. P14735. HEK cells, FAbetaB cleavage, fluorescence polarization. inhibition, % at 5.59 µM. 320,000 tested, 0.41% active;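 active = percent inhibition above the average of all tested compounds plus 3 SD, set per screening campaign, cut at about 16% in these data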;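 also: IDE supplied by intact live HEK cells; FP after avidin binding of uncleaved biotin substrate so inhibition keeps polarization high; 0% = DMSO wells and 100% = 60 µM reference IDE inhibitor Ii1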
TPT1 inh confirm: TPT1 (C. albicans) inhibition, confirmation | shares compounds with TPT1 inhibitor | recombinant caTPT1, fluorescence polarization, RNase T1 coupled | inhibition, % at 5 µM | 2,400 tested, 74% active;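 active = inhibition above the primary screen limit, the mean inhibition of all tested compounds plus 3 SD, cut at about 25% in these data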
RNase T1 inh: RNase T1 inhibition in TPT1 counter-screen; RNase T1 cleavage, fluorescence polarization, 1536-well; inhibition, % at 5 µM; 2,400 tested, 83% active; shares compounds with TPT1 inhibitor;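 active = inhibition above the solvent-only control well mean plus 3 SD, limit set per screening run, cut at about 23% in these data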;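 also: plate controls were DMSO wells with enzyme for no effect and wells without RNase T1 for full effect; inhibitors block cleavage so intact labeled substrate keeps polarization high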
Target sequence (P00651 whole entry, looked up): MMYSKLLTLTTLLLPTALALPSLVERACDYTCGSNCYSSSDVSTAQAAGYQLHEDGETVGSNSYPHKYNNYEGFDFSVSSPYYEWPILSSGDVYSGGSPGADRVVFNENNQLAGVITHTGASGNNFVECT
* marks the source's active call; other numbers are inactive results; i = inactive; ? = inconclusive; · = no result shown; + = active, no number.

SMILES | Myeloid diff 2 | IDE act | CRFBP-R2 agonist | CRFR2-BP antag | TPT1 inhibitor | IDE cell inh | TPT1 inh confirm | RNase T1 inh
CN1OC[C@@H]2CN(S(=O)(=O)c3cc(Cl)cc(Cl)c3)[C@H](c3ccc(-c4ccc(C#N)cc4)cc3)C[C@@H]21 | i | · | · | · | · | · | · | ·
CC(C)(C)OC(=O)CN1C(=O)S/C(=C\c2ccc(-c3cccc(C(=O)O)c3)o2)C1=O | · | · | · | · | 5 | 4 | · | ·
COc1ccc2c(C)cc(SCC#N)nc2c1 | i | 5 | 2 | 7 | 41* | -1 | 40* | 49*
CCN1C(=O)/C(=C2/Sc3ccccc3N2CC)S/C1=N\c1ncn[nH]1 | i | -2 | -1 | -3 | 36* | 3 | 57* | 69*
O=C1c2cccc3c(N4CCCCC4)ccc(c23)C(=O)N1CCO | i | -35 | 118* | -154 | 50* | 51* | 4 | 18
CC(C)/C(C=O)=C(/NC1CCCCC1)c1ccccc1 | i | 1 | 0 | 6 | -3 | 5 | · | ·
CCCCCC(O)CCC(=O)NNC1=CC(=O)CC(C)(C)C1 (stereo not given) | i | 8 | 4 | -2 | 69* | 5 | 9 | 11
C=C(C)c1cccc(C(C)(C)NC(=O)NCC2CCCO2)c1 (stereo not given) | i | 5 | -1 | -2 | 25* | -2 | 8 | 9
O=C(NC(=S)N1CCCCCC1)c1ccc(Cl)cc1Cl | i | · | 2 | -17 | -1 | 4 | · | ·
NNc1nc(-c2ccccc2Cl)nc2ccccc12 | i | 0 | 4 | 10 | 31* | 1 | 20 | 33*
O=C(Nc1cccc2nsnc12)c1ccc(-c2cccc(Cl)c2)o1 | · | 1 | 6 | -28 | 31* | -3 | 30* | 38*
Cc1ccc(CCNC(=O)c2ccc(NC3=NC4CS(=O)(=O)CC4S3)cc2)cc1 (stereo not given) | i | -4 | -1 | -12 | 0 | 10 | · | ·
O=C(N/C=C/c1ccco1)OCc1ccccc1 | i | 1 | -1 | -3 | 31* | 2 | 19 | 31*
CCc1ccc(CN2CCCC(CCC(=O)N3CCN(c4ccccn4)CC3)C2)o1 (stereo not given) | i | 2 | 0 | 36 | -2 | 6 | · | ·
C/C(=C\c1ccco1)CN1CCN(Cc2ccc(C)o2)C(CCO)C1 (stereo not given) | i | 0 | 0 | 20 | 2 | -12 | · | ·
CC/C(=N\Nc1ccc([N+](=O)[O-])cc1)c1ccccc1 | i | -7 | 0 | -19 | 39* | 4 | 47* | 60*
COc1ccc(CCN2Cc3c(cccc3[N+](=O)[O-])C2=O)cc1OC | i | 5 | 0 | 21 | 30* | 1 | 7 | 8
COc1ccc(-n2c(O)c(/C=N/NS(=O)(=O)c3ccc(C)cc3)c3ccccc3c2=O)cc1OC | ? | -32 | 101* | -154 | 109* | 5 | 70* | 86*
COc1cc(OC)c(OC)cc1/C=C/c1cc(C(F)(F)F)[nH]c(=O)n1 | i | -1 | 28 | -43 | 73* | -1 | 72* | 81*
COc1ccccc1-c1nnc(NC(=O)CSc2nncn2C)s1 | i | 1 | -2 | 14 | -2 | 3 | · | ·
CCOC(=O)c1[nH]c(C)c(C(=O)N2CCN(c3ccccc3)CC2)c1C | i | 3 | 2 | 3 | -4 | -4 | · | ·
Cn1cc(C=O)c2cc(F)ccc21 | i | 3 | 1 | 12 | -2 | 0 | · | ·
CCCc1c(C(=O)NNc2cccc(Cl)c2)cnn1-c1ccccc1 | i | 6 | -1 | 3 | -4 | 6 | · | ·
Nc1cc(C(=O)OCC(=O)NNC(=O)c2cccs2)ccc1Cl | i | 1 | 0 | -1 | -2 | -1 | · | ·
N#CCC(=O)Nc1ccc(C(=O)NCC(c2ccco2)N2CCCCC2)cc1 (stereo not given) | + | -1 | 2 | -3 | 48* | 2 | 56* | 66*
SMILES | Myeloid diff 2 | IDE act | CRFBP-R2 agonist | CRFR2-BP antag | TPT1 inhibitor | IDE cell inh | TPT1 inh confirm | RNase T1 inh
Nc1c(C(=O)N/N=C/c2ccc(F)cc2)oc2nc(-c3ccccc3)cc(-c3ccco3)c12 | i | 7 | 10 | -24 | 34* | 0 | 109* | 112*
CCOC(=O)c1sc(N)c(C#N)c1COC(=O)CNC(=O)c1ccccc1 | i | -3 | 1 | -8 | 79* | 7 | 92* | 100*
O=[N+]([O-])c1ccc(O)c(N=Cc2sc3ccccc3c2O)c1 | i | -9 | 30 | -9 | 42* | 1 | 38* | 53*
CCNc1ccccc(C(=O)/C=C/c2ccc3c(c2)OCO3)c1=O | i | -2 | 2 | -22 | 26* | 3 | 15 | 19
Cn1c(O)c(N=NC(=O)C2COc3ccccc3O2)c2ccccc21 (stereo not given) | i | 3 | -2 | -1 | -3 | 5 | · | ·
COc1cc2nc(C3CCC3)nc(N3CCN(c4ccccc4OC)CC3)c2cc1OC | i | -4 | 0 | 15 | 1 | 15 | · | ·
CN1/C(=C\C(=O)COc2ccc3c(c2)OCO3)C(C)(C)c2ccccc21 | i | -4 | 2 | 18 | 32* | 5 | 34* | 43*
CN(C)c1ccc(/C=C/C(=O)c2ccccc2O)cc1 | i | -15 | 29 | -77 | 68* | 12 | 55* | 64*
CC(C)C[C@@H](CN)NC(=O)c1nc[nH]c1C(=O)N[C@@H](C)C(=O)CNC[C@H](C)NC(=O)c1nc[nH]c1C(=O)N[C@@H](CC(=O)O)C(=O)O | i | 1 | -7 | 17 | · | · | · | ·
Cc1c(NC(=O)C(C)OC(=O)c2cccs2)c(=O)n(-c2ccccc2)n1C (stereo not given) | i | -1 | 2 | 1 | 1 | 4 | · | ·
CCOC(=O)c1cc2nc(Nc3ccc(OC)cc3)sc2s1 | + | 5 | 3 | -2 | 39* | 4 | 27* | 40*
Cc1cc(C)cc(OCC(=O)O/N=C(\N)c2cccnc2)c1 | i | · | -4 | 2 | · | · | · | ·
O=C(NCCCCNC(=O)c1ccc(Cl)s1)c1ccc(Cl)s1 | i | 4 | -2 | -3 | 1 | 1 | · | ·
COc1ccc(C)cc1NC(=O)NNC(=O)C(C)Oc1ccc([N+](=O)[O-])cc1 (stereo not given) | i | -2 | -1 | 3 | -3 | 5 | · | ·
N#CC1=C(N)Oc2cc(N)ccc2C1c1ccc(F)cc1F (stereo not given) | + | 3 | 30 | -65 | 42* | 7 | 33* | 44*
CCOC(=O)CCC(NC(=O)c1ccc(Nc2nc3ccccc3nc2C(=O)OCC)cc1)C(=O)OCC (stereo not given) | · | 4 | 3 | 24 | · | · | · | ·
CC1(C)CNC(=O)c2sc(NC(=O)c3ccccc3Cl)nc2C1 | i | -4 | 1 | -3 | -3 | 1 | · | ·
